# Screens (PubChem BioAssay)
# Sampled rows, rich in hits. Any-hit rate of the full collection: about 2.4%.
# M1 antag – blocks human M1 muscarinic receptor. CHO-K1 hM1, Fluo-8 calcium fluorescence, ACh EC80 antagonist. inhibition, % at 3 µM. hit rate 1.3% among 360,000;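 active means percent inhibition above its own plate's cutoff, namely the mean of that plate's compound wells plus 3 SD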;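 further: peak over basal fluorescence ratio during 140 s after agonist addition; 0% = ACh EC80 plus DMSO and 100% = DMSO alone without agonist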
# Target sequence (P11229 whole entry, looked up): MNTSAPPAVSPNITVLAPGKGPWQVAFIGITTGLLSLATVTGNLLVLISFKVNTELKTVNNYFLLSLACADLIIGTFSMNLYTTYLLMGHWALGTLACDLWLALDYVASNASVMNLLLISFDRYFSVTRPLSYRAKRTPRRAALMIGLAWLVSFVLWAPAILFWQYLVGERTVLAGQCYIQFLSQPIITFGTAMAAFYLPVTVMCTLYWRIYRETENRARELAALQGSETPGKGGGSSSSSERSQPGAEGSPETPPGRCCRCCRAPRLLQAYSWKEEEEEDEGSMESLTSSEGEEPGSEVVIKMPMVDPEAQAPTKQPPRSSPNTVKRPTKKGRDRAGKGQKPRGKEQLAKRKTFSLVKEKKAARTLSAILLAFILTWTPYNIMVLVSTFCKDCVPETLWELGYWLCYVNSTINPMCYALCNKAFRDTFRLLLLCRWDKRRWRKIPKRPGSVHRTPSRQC
# M1 PAM parental – M1 PAM counterscreen hit in parental CHO-K1 cells. AID 602247. activation, % at 3 µM. hit rate 0.02% among 360,000. ATP EC20, Fluo-8 calcium fluorescence; 0% at ATP EC20, 100% at ATP max;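 active means activation above the run cutoff, the mean activation of all test compounds plus 3 SD, cut at about 40% in these data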;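 further: peak over basal fluorescence ratio in a 140 s read after ATP addition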
# CHO-K1 Ca ag – M1 agonist counterscreen hit in parental CHO-K1 cells; Fluo-8 calcium fluorescence; scaled to maximal ATP response, vehicle zero; activation, % at 3 µM; hit rate 0.48% among 360,000; AID 602248; in the data active means activation above about 15%;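 further: untransfected CHO-K1 host cells lacking M1 receptor as counterscreen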
# CHRM1 agonist – human M1 muscarinic receptor agonism; CHO-K1 hM1, Fluo-8 calcium fluorescence, agonist mode; 0% DMSO, 100% acetylcholine EC100; P11229; AID 588814; hit rate 0.33% among 360,000; activation, % at 3 µM;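 active means activation above the run's mean compound activation plus 3 SD, cut at about 16% in these data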;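 further: peak over basal fluorescence ratio within a 140 s kinetic read after compound addition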
# CHRM1 PAM – positive allosteric modulators of human M1 muscarinic receptor; P11229; CHO-K1 hM1, Fluo-8 calcium fluorescence, ACh EC20; 0% = ACh EC20, 100% = maximal ACh; activation, % at 3 µM; hit rate 0.088% among 360,000; AID 588819; in the data active means activation above about 19%, passing the limit was not always enough
# CHO-K1 Ca antag – nonselective inhibitor or artifact in parental CHO-K1 cells. hit rate 0.6% among 360,000. AID 602250. inhibition, % at 3 µM. ATP-induced calcium, Fluo-8 fluorescence;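 active means inhibition above a per-plate cutoff, the plate's mean sample inhibition plus 3 SD, cut at about 24% in these data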;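 further: 0% = DMSO plus EC80 ATP and 100% = DMSO alone without ATP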
# An asterisk follows results filed as active.
SMILES,M1 antag,M1 PAM parental,CHO-K1 Ca ag,CHRM1 agonist,CHRM1 PAM,CHO-K1 Ca antag
O=C(c1cccc(S(=O)(=O)N2CCOCC2)c1)N1CCN(C/C=C/c2ccccc2)CC1,98*,-16,1,-8,-27,4
CCCNCc1cc(Br)ccc1OCC(=O)NCCc1ccccc1,-13,18,3,-9,-1,-4
O=C(NCC(c1ccco1)N1CCc2ccccc21)C(=O)Nc1ccccc1 (centres undefined),-6,-19,0,-3,2,25*
O=c1c2cn(Cc3ccccc3)c3ccccc3c-2nn1Cc1ccc(F)cc1Cl,-9,-2,0,20*,31*,-9
Cc1cccc2nc(CSc3nc4cc([N+](=O)[O-])ccc4s3)cn12,-15,17,2,-10,-1,-12
COc1cc2[nH]c3c(N4CCN(c5ccc(Cl)cc5)CC4)ncnc3c2cc1OC,-6,3,1,-3,3,2
CCOC(=O)C1CCCN(C(=S)NC2CCCCC2)C1 (centres undefined),2,13,1,39*,-8,-16
Cc1ccc(Cl)c(OCCCCN(C)Cc2ccccc2)c1,37*,6,1,-6,-26,5
Cc1ccccc1C(=O)NC1CC2CCCC(C1)N2CC(C)C (centres undefined),66*,-1,0,-9,-28,-4
COc1cc(-c2n[nH]c(=S)n2/N=C/c2cccn2C)cc(OC)c1OC,39*,2,22*,64*,-26,-1
CCOC(=O)CSc1nc2c(sc(=S)n2-c2ccccc2OC)c(=O)n1Cc1ccco1,3,-1,0,-3,-7,28*
COc1cc(NC(=S)NC(=O)c2ccccc2F)ccc1NC(=O)c1ccco1,5,21,1,-6,-4,-12
O=C(CCC(F)(F)F)N1CCC(CO)(CCc2ccccc2)CC1,-10,-16,0,-1,-5,6
CN(C)CCN1CCN(C2CN(Cc3ccccc3)S(=O)(=O)C2)CC1 (centres undefined),1,3,0,-2,8,3
CCOc1ccc(OCC)c(Nc2cc(C)nc3nc(C)nn23)c1,-13,-11,0,1,10,34*
O=C(O)Cc1ccc(NC(=O)c2cccc(NC(=O)c3ccco3)c2)cc1,2,-14,-1,0,7,28*
OCC1(Cc2ccccc2)CCN(CCCC2CCCC2)CC1,34*,4,5,-5,-21,-5
COc1cccc(-c2ncc3ccccc3c2COC(=O)CCCC(=O)O)c1,9,-8,0,-14,-7,0
COc1ccc(CNCCC(c2ccc(OC(C)C)cc2)C(C)C)cc1OC (centres undefined),16,18,7,-9,-17,-35
N#C/C(=C\C=C\c1ccccc1)C(=O)NCc1ccco1,4,13,5,3,3,-2
COCC(=O)Nc1ccc2c(c1)[C@@H]1C[C@H](CC(=O)OC)O[C@@H](CO)[C@@H]1O2,19,-12,0,-2,-10,24*
Cc1cccc(C)c1OCc1nnc(SCC(=O)Nc2nccs2)o1,25*,11,3,0,-17,-1
Cn1c(=O)n(C)c2cc(S(=O)(=O)Nc3ccccc3O)ccc21,5,34,4,-4,-1,-18
O=C(NCc1ccccc1)c1ccc(CN2CCC(Cc3ccccc3)CC2)cc1,25,8,27*,4,-17,17
Cc1ccccc1OCc1nc2ccccc2n1C,-9,20,0,-6,5,-13
SMILES,M1 antag,M1 PAM parental,CHO-K1 Ca ag,CHRM1 agonist,CHRM1 PAM,CHO-K1 Ca antag
Clc1cccc(Cl)c1C[n+]1ccc2ccccc2c1,31*,-9,1,-12,-17,2
CC(C)C1=CC(=Nc2ccc(S(N)(=O)=O)cc2)C=C(C(C)C)C1=O,7,7,1,-2,-2,-1
Cc1cccc(C2(c3cccc(C)c3)CC2C(=O)Nc2ccc([N+](=O)[O-])cc2O)c1 (centres undefined),25,-11,6,-3,-15,26*
Fc1ccccc1C1c2[nH]c3ccccc3c2CCN1Cc1cccn1-c1ncccn1 (centres undefined),13,0,4,-8,-15,7
CC1=NNC(=O)/C1=C\c1cn(-c2ccccc2)nc1-c1cccs1,34*,-6,9,2,-3,31*
Cc1ccc2c(c1)NC(=O)C(CC(=O)Nc1ccc(CN3CCC(C)CC3)cc1)O2 (centres undefined),101*,22,0,-13,-35,-7
COc1ccc(C(CNC(=O)c2cc3c(s2)CCC(C)C3)N2CCCC2)cc1 (centres undefined),-1,22,1,-8,-5,-11
C[C@H]1CN([C@@H](C)CO)C(=O)c2cc(C#CC3(O)CCCC3)cnc2O[C@H]1CN(C)C(=O)C1CC1,-11,19,0,-1,5,-13
COc1ccc(-n2nnnc2C(c2cccc3ccccc23)N2CCN(C/C=C/c3ccccc3)CC2)cc1 (centres undefined),3,-10,0,-2,-15,14
CC(Oc1ccc(Cl)cc1)C(=O)Nc1ccc(S(=O)(=O)N2CCOCC2)cc1 (centres undefined),8,14,36*,38*,-3,5
O=C(O)/C=C/C(=O)N(CC1CCCO1)C1CC(=O)N(c2c(Cl)cccc2Cl)C1=O (centres undefined),-8,18,17*,-3,7,-6
O=C(COC(=O)CNC(=O)c1ccccc1F)Nc1ncc(Cl)cc1Cl,-2,11,0,-6,-1,-7
COc1ccccc1NC(=O)C1CCCCN1S(=O)(=O)c1ccc(F)cc1 (centres undefined),-2,2,0,-7,3,8
CC(C)C[C@H](NC(=O)[C@@H]1Cc2ccccc2CN1)C(=O)Nc1ccc(C(C)C)cc1,-10,2,2,-4,6,-10
Cc1nnc(N2CCCC(C(=O)NCc3ccc(OC(C)C)cc3)C2)c2nn(-c3ccccc3)c(C)c12 (centres undefined),41*,12,-1,-6,-20,-22
COc1ccc(C(=O)/C=C2\Sc3ccccc3N2C)cc1,-8,28,1,-10,11,-9
C=CC[C@@H](CC(=O)N[C@@H](CO)Cc1ccccc1)C(=O)NC[C@H](OC(=O)[C@@H](CC=C)Cc1ccc(F)cc1)c1ccccc1,19,6,3,-3,-9,-11
COc1ccc(S(=O)(=O)N(C)c2ccc(C(=O)NCc3ccccn3)cc2)cc1OC,-9,-26,1,-3,8,14
CN1CCC(OC(=O)COc2ccc(F)cc2)CC1,-13,21,1,-8,8,-19
